Assay results published in PubChem BioAssay (NCI).
The panel holds about 79,000 compounds, 15% with a hit somewhere; the sample as a whole holds those more often. Values without a mark were called inactive. Active and inactive are the calls of the source. Cut-off read from the data, not from the text of the source: active = growth inhibition above about 70%; inactive = the rest.

Experiment: NCI Yeast Anticancer Drug Screen. Data for the rad52 strain (AID 147);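 note: 0% = growth of vehicle-treated control cultures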
Settings: S. cerevisiae rad52 mutant growth inhibition, active compounds read high
Protocol: Growth inhibition of yeast strains with defined genetic alterations is measured as a screen for potential anti-cancer activity. Selected strains with alterations in DNA damage repair or cell cycle control were exposed to compounds and growth inhibition was measured relative to vehicle treated controls. The strain used in this assay is rad52

Row | SMILES | growth inhibition (at 1.2 µM) [%] | growth inhibition (at 3.7 µM) [%] | growth inhibition (at 11.0 µM) | growth inhibition (at 33.0 µM) | growth inhibition (at 100.0 µM)
1 | O=Nc1c(NO)ccc2nn(-c3ccccc3)nc12 | 29 | 68 | 98% (active) | 98% (active) | 98% (active)
2 | O=C1C(Nc2ccccc2)=C(Oc2ccccc2)C(=O)c2ccccc21 | -3 | -6 | 1% | 23% | 32%
3 | C#CCCCc1ccccc1 | -67 | -68 | -68% | -43% | 66%
4 | CCOC(=O)c1cnc2cc(C(F)(F)F)ccc2c1N=[N+]=[N-] | 12 | 13 | 23% | 48% | 85% (active)
5 | O=C1C=CC(=O)N1c1ccc2c(c1)Cc1cc(NC(=O)C(F)(F)F)ccc1-2 | 12 | 24 | 42% | 60% | 74% (active)
6 | CCCCCCCCCCCC(=O)N(C)C | -12 | -6 | -19% | 30% | 98% (active)
7 | c1ccc2c(c1)-c1nc3ccccc3cc1C2N1CCOCC1 (stereo not given) | -2 | 1 | 4% | 8% | 16%
8 | Cn1c(=O)c(-c2ccccc2)c(N=[N+]=[N-])c2ccccc21 | -11 | -6 | 3% | 92% (active) | 89% (active)
